CYP2C19 activ: activators of human cytochrome P450 2C19; activation factor at 5 µM; recombinant CYP2C19, luciferin-H EGE luminescence; active compounds read high; 0 = fully inhibited enzyme, 1 = untreated enzyme; 96,000 tested, under 10 active; P33261;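 active = activation factor of at least 2 at 5 µM in the primary screen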
CYP2C19 inh: blocks human cytochrome P450 2C19 | P33261 | CYP2C19 Supersomes, luciferin-H EGE luminescence, 30 min | inhibition, % at 5 µM | actives 21% (n = 96,000);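 active = CYP2C19 inhibition above a set limit at 5 µM in the primary screen, cut at about 50% in these data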
PLAP activator: activators of human placental alkaline phosphatase. activation fold at 20 µM. purified PLAP enzyme, luminescent substrate read-out; active compounds read high. P05187. actives 1.2% (n = 96,000). AID 696; in the data active = activation fold above about 2
Target sequence (P05187 whole entry, looked up): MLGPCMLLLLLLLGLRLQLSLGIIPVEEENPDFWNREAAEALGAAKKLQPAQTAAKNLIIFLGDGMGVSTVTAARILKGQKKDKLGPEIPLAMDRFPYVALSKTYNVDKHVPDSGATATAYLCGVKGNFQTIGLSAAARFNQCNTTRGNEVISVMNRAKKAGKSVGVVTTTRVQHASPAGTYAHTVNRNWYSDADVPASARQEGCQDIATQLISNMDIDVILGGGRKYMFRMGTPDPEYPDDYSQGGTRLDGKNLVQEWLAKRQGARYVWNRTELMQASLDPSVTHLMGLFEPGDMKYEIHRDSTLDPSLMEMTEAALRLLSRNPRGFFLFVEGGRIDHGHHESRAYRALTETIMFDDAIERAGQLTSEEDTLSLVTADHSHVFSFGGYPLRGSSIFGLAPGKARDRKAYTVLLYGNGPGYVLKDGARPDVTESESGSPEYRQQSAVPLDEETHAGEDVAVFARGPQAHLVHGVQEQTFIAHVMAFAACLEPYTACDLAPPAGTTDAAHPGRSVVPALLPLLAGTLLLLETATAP
CYP2C9 inh: blocks human cytochrome P450 2C9. CYP2C9 Supersomes, luciferin-H conversion, luminescence. inhibition, % at 5 µM. AID 777. actives 20% (n = 96,000). P11712;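 active = blocking of liver enzyme CYP2C9 beyond about 50% at 5 µM, limit read from the data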
CYP2C9 activ: increases human cytochrome P450 2C9 activity; activation factor at 5 µM; P11712; AID 1024; actives 1.4% (n = 96,000); recombinant CYP2C9, luciferin-H conversion, luminescence; active compounds read high; factor 1 = untreated enzyme, 0 = blocked;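 active = activation factor of 2 or more for CYP2C9 at a 5 µM dose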
Each line names hits and unclear results; the compound was inactive in the other large screens. Most compounds without a hit are left out; they make up all but 31% or so of the library.

CN(C)c1nc(NCc2ccccc2)nc(SCC(=O)Nc2ccc(Cl)c(Cl)c2)n1	CYP2C9 inh 86
CNC(=S)NN(c1ccccc1)c1ccccc1	CYP2C19 inh 77.5
COc1ccc(C(=O)CN(C(=O)c2ccc(Cl)cc2)N2C(=O)C3CCCCC3C2=O)cc1 (stereo not drawn)	none
Fc1ccc(CSc2nnc(Cc3sc(-c4ccccc4)nc3-c3ccccc3)o2)cc1	CYP2C9 inh 72.4
OCC1(CO)COC2(CCCC2)N1	none
COc1ccc(CC(NC(C)=O)C(=O)NC2CCN(c3nnnn3-c3ccccc3)CC2)cc1 (stereo not drawn)	none
Cn1c(=O)c2cc(S(=O)(=O)NCCC(=O)NC3CCCCCCC3)ccc2n(C)c1=O	none
C=CCNC(=S)N1CCN(c2ncc3c(=O)c(C(=O)O)cn(CC)c3n2)CC1	none
CC(=O)NC1=NN(C(C)=O)C2(S1)C(=O)N(C(C)C)c1ccc(C)cc12 (stereo not drawn)	none
CCOC(=O)N1CCN(S(=O)(=O)c2cccc3nonc23)CC1	CYP2C19 inh 82, CYP2C9 inh 71
Cc1ccccc1Cn1c(=O)n(Cc2ccco2)c(=O)c2ccccc21	none
COc1ccc(-n2nnnc2-c2cccnc2)cc1	CYP2C19 inh 55
O=C(C1CCCN(S(=O)(=O)c2cccc3cccnc23)C1)N1CCN(c2ccccc2F)CC1 (stereo not drawn)	CYP2C19 inh 87.8
COc1ccc(NC(=O)c2nnn(Cc3ccc(SC)cc3)c2N)c(OC)c1	CYP2C9 activ 2.5
Cc1cc(Cl)ccc1Oc1nc(-c2ccc(F)cc2)ccc1C#N	none
Cc1cc(OCC(=O)Nc2ccc(F)c(F)c2)nc(C(C)C)n1	CYP2C19 inh 73.3
C=CCNC(=O)c1ccccc1NC(=O)Nc1ccccc1	none
CC(Oc1ccc2oc(-c3ccccc3)c(C(=O)O)c2c1)C(=O)O (stereo not drawn)	none
Cc1ccc(C(=O)COC(=O)CNC(=O)c2ccco2)cc1	none
COc1cc(NC(=O)c2ccc(Br)o2)c(C(=O)O)cc1OC	none
Cc1ccc(SC(=O)COc2ccccc2C)cc1	none
Cc1ccc(Cl)cc1N1CCN(Cc2cc3c(cc2O)CCC3)CC1	none
COc1cccc(CNC(=O)C2CCN(S(=O)(=O)c3c(C)nn(C)c3C)CC2)c1	none
O=C(Nc1nc(-c2ccco2)cs1)c1ccccc1	none
COc1ccc(S(=O)(=O)N2Cc3ccccc3CC2C(=O)O)cc1 (stereo not drawn)	none
COc1ccccc1-c1nnc2sc(COc3ccc(Cl)cc3)nn12	CYP2C19 inh 81, CYP2C9 inh 88
Cc1cc(C)c(NC(=O)Cn2c(=O)n(Cc3ccco3)c(=O)c3ccccc32)c(C)c1	none
Cc1ccc(C)c(SCC(=O)OCC(=O)c2ccco2)c1	none
Cc1ccc(OCC(O)CNS(=O)(=O)c2ccccc2C(=O)N2CCCCC2)cc1 (stereo not drawn)	none
COCCN1Cc2cccc(C(=O)N3CCN(c4ccccc4)CC3)c2C1=O	none
CCCCN(C)C(=O)CSc1nc(NCc2ccc(OC)cc2)c2ccccc2n1	CYP2C19 inh 54
CN(C)S(=O)(=O)N1CCN(S(=O)(=O)c2ccccc2)CC1	CYP2C19 inh 80, CYP2C9 inh 58
COc1cc2ccccc2cc1C(=O)Nc1ccccc1N1CCN(S(C)(=O)=O)CC1	CYP2C19 inh 50.3
N#Cc1nc(Cc2cccc3ccccc23)oc1NCCCN1CCOCC1	none
Cc1ccc(NC(=O)CN2C(=O)C3CCCCN3C(=O)c3ccccc32)cc1 (stereo not drawn)	none
COc1ccc(C(=O)Nc2ccc(-c3ccc(C)o3)cc2)cc1S(=O)(=O)N1CCOCC1	none
O=C1/C(=C/c2ccc(F)c(F)c2)CSc2sccc21	CYP2C9 inh 78
O=C(COc1ccc(F)cc1)Nc1ccc(-n2cnnn2)cc1	CYP2C19 inh 76
COc1cccc(Cn2nnc(C(=O)Nc3ccc(C)cc3)c2N)c1	CYP2C9 activ 2.1
CCOc1cc(/C=N/NC(=O)CNc2ccc(C)cc2)ccc1OC(=O)c1ccccc1	none
COc1ccc(C2c3c(oc4ccc(C)cc4c3=O)C(=O)N2c2cc(C)ccn2)cc1OC (stereo not drawn)	CYP2C9 inh 64
COc1ccc(OC)c(CCNC(=O)C2CCN(c3nnc(-n4cccc4)s3)CC2)c1	CYP2C19 inh 93, CYP2C9 inh 65
O=C(Cn1c(=O)sc2ccccc21)NCc1ccco1	CYP2C19 inh 72.5, CYP2C9 activ 4.4
O=C(Nc1ccc(N2CCN(Cc3ccccc3)CC2)cc1)c1cccnc1	none
O=C(Nn1c(=O)[nH]c2ccsc2c1=O)c1ccccc1	none
OC(c1ccc2c(c1)OCO2)c1nccc2ccccc12 (stereo not drawn)	CYP2C19 inh 95
CCC1CCCCN1C(=O)Cn1c(C(=O)OC)cc2ccsc21 (stereo not drawn)	CYP2C19 inh 53
COCCN(C(=O)COc1ccccc1)c1nnc(-c2cccnc2)s1	none
CC(C)CC(NC(=O)C(NC(=O)OC(C)(C)C)C(C)C)C(=O)N1CCCC1C(N)=O (stereo not drawn)	none
O=C(O)C(Cc1ccccc1)n1cnnn1 (stereo not drawn)	none
COc1ccc(-n2c(=S)[nH]c3ccccc32)cc1	CYP2C19 inh 54
CCCSc1nnc(CSc2nc3ccccc3s2)n1-c1ccccc1	CYP2C19 inh 55, CYP2C9 inh 70
O=C(NCc1ccc2c(c1)OCO2)c1ccncc1	CYP2C19 inh 68.0
Cc1cccc(OCC(=O)Nc2cc(C)c(C)cc2O)c1	CYP2C19 inh 56.1
COC(=O)c1ccc(NC(=O)CNS(=O)(=O)c2cccs2)cc1	CYP2C19 inh 65
COc1ccccc1NC(=S)NNC(=O)c1nn(C)c(C)c1Cl	PLAP activator 2.1
O=C(Nc1cc(N2CCOCC2)ncn1)Nc1cccc2ccccc12	CYP2C9 activ 2
Cc1ccc(C(=O)CSC2=C(C#N)C(c3ccco3)C3=C(CCCC3=O)N2)cc1 (stereo not drawn)	CYP2C19 inh 88, CYP2C9 inh 92
O=C(Nc1ccccc1-c1nnn(CC(=O)N2CCc3ccccc3C2)n1)C1CCC1	CYP2C9 inh 65
O=C(NCCCn1ccnc1)Nc1ccc(Cl)c(Cl)c1	CYP2C19 inh 76, CYP2C9 inh 100
Cc1ccc(S(=O)(=O)NCC(=O)N(CC(=O)NC2CCCCC2)CC2CCCO2)cc1 (stereo not drawn)	none
Cc1ccc(S(=O)(=O)c2cc(N3CCOCC3)nc(-c3ccccc3)n2)cc1	none
C=CCOC(=O)C(C#N)c1nc2ccccc2nc1N1CCN(Cc2ccc3c(c2)OCO3)CC1 (stereo not drawn)	CYP2C9 inh 57
O=C(c1ccc2c(c1)OCO2)N1CCCN(C(=O)c2ccc3c(c2)OCO3)CC1	CYP2C9 inh 74.2
C=CCn1c(CSc2nc3ccccc3s2)nnc1SCC(=O)NCCN1CCOCC1	none
O=S(=O)(NCc1cccs1)c1cccc2cccnc12	CYP2C9 activ 2.8
